# Screening data deposited in PubChem by National Center for Advancing Translational Sciences (NCATS).
# This is a sample that favours compounds with a hit; in the whole collection about 15% have one here.
# DT40 TDP1 CPT = qHTS for Inhibitors of human tyrosyl-DNA phosphodiesterase 1 (TDP1): qHTS in cells in presence of CPT; actives 12% (n = 420,000); Potency, µM (doses to about 46.2 µM), hits mostly inhibitors; chicken DT40 Tdp1-/-;hTDP1 cells + 20 nM CPT, ATP luminescence, 48 h; also: nearly all actives have a fitted effect of over 55% in size
#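 Chicken DT40 Tdp1-/- cells complemented with human TDP1, 400 cells/well, exposed to compounds plus 20 nM camptothecin for at least 48 h at 37 C; viability read as ATP content by CellTiter-Glo luminescence.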
# ELG1 DNA repair = qHTS screen for small molecules that inhibit ELG1-dependent DNA repair in human embryonic kidney (HEK293T) cells expressing luciferase-tagged ELG1 | HEK293T ELG1-luciferase reporter, luminescence, 16 h; DNA damage induced by 5-fluorouridine | actives 2.3% (n = 330,000) | Potency, µM (highest dose often 46.1 µM), hits mostly inhibitors; also: nearly all actives have a fitted effect of over 55% in size
#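 HEK293T cells expressing luciferase-tagged ELG1 (2,000/well) received 5-Fluorouridine plus compound or DMSO for 16 hr at 37 °C. Luciferase was read by ONE-Glo luminescence after 30 min at room temperature.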
# Gal4-VP16 FLuc = VP16 counterscreen qHTS for inhibitors of ROR gamma transcriptional activity; Drosophila S2 Gal4-VP16 UAS-luciferase, luminescence, 20 h; Potency, µM (highest dose often 53.6 µM), actives largely listed as inhibitors; actives 3.5% (n = 310,000); AID 2546, 2010;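 also: Gal4-VP16 expression switched on by copper sulfate through the metallothionein promoter; nearly all actives have a fitted effect of over 50% in size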
# DT40 TDP1 no CPT = qHTS for Inhibitors of human tyrosyl-DNA phosphodiesterase 1 (TDP1): qHTS in cells in absence of CPT | DT40 Tdp1-/- hTDP1 cells, no CPT, ATP luminescence, 48 h | Potency, µM (highest dose often 46.2 µM), most hits filed as inhibitors | actives 15% (n = 420,000) | AID 686978, 2013; also: nearly all actives have a fitted effect of over 55% in size
#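 Growth kinetics read by CellTiter-Glo luminescence after ≥48 hr at 37 °C. Cells: DT40 Tdp1-/- stably carrying human TDP1, 400 per well, compound exposure in the absence of CPT (DMSO vehicle).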
# ALOX12 inh = Primary qHTS assay for inhibitors of human arachidonate 12S-lipoxygenase (ALOX12): Round 2 | Polyunsaturated fatty acid lipoxygenase ALOX12 (Homo sapiens), P18054 | actives 1.1% (n = 580,000) | Potency, µM (doses to about 108 µM), most hits filed as inhibitors | purified 12hLO, xylenol orange hydroperoxide absorbance
#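 Hydroperoxide product was detected by ferrous iron/xylenol orange as the 573 to 405 nm absorbance ratio. Arachidonic acid at 40 uM (final) was turned over for 30 min at room temperature by 150 nM human 12hLO, pH 7.0 Hepes buffer, after 15 min compound preincubation.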
# RORgamma inh = qHTS for inhibitors of ROR gamma transcriptional activity | Drosophila S2 Gal4-RORgamma UAS-luciferase reporter, 20 h | Potency, µM (highest dose often 53.6 µM), most hits filed as inhibitors | actives 5.4% (n = 310,000); also: nearly all actives have a fitted effect of over 60% in size
# Target sequence (P51450 whole entry, looked up, the tested form may be a part): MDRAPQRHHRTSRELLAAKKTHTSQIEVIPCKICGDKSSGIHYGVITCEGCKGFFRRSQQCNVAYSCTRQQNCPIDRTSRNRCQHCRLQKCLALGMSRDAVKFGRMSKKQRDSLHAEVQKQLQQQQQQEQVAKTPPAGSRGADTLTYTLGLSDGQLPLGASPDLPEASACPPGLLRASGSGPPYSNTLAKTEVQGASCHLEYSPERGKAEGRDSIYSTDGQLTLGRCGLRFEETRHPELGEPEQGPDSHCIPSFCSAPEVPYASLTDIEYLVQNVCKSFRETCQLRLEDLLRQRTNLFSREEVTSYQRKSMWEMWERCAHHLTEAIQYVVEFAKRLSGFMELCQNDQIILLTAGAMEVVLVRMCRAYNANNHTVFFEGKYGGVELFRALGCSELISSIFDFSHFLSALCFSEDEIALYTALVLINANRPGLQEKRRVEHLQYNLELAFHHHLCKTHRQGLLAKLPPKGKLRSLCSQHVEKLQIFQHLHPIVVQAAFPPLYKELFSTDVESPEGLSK
#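 Drosophila S2 cells stably expressing Gal4-DBD/mouse RORγ fusion under metallothionein promoter plus UAS-luciferase; compound 1 h, then 700 uM CuSO4 induction for 20 h at ambient temperature; inhibition read as reduced luminescence.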
# A number is an active result; i = inactive; ? = inconclusive; nt = no result shown; ! = not active in a repeat; [ ] = dose if it differs, or a comment. Calls follow the shape of the dose curve; as a rule, active = well fitted curve in the direction sought with a large enough effect; inconclusive = small, poorly fitted or top-dose-only effect, or another doubt; inactive = no such curve, though single readings can be large; an effect the other way counts as inactive or inconclusive.
SMILES,DT40 TDP1 CPT,ELG1 DNA repair,Gal4-VP16 FLuc,DT40 TDP1 no CPT,ALOX12 inh,RORgamma inh
COc1ccc(S(=O)(=O)Nc2ccc(N3CCOCC3)cc2)cc1Br,?,i,i,?,i,i
O=C1C(N2CCN(Cc3ccc[nH]3)CC2)CCN1Cc1ccccn1 (centres undefined),nt,nt,nt,nt,i,nt
COc1ccc(Cl)cc1/C=C/c1ccc2cccc(O)c2n1,21µM,?,0.79µM,?,i,0.89µM
NC(=O)NC(=O)CCN1CCOC(c2cccc(Br)c2)C1 (centres undefined),nt,nt,nt,nt,i,nt
O=c1oc(-c2ccc(F)cc2)nn1CC(O)COc1ccc(-c2ccccc2)cc1 (centres undefined),nt,nt,nt,nt,i,nt
COc1ccc(C(C)(NC(C)=O)c2nc(-c3ccncc3)cs2)cc1 (centres undefined),i,nt,nt,i,i,nt
CN(C)c1cc(N/N=C/c2ccc(Cl)cc2)nc(N(C)C)n1,?,?,i,18.4µM,i,i
Cc1ccccc1C(=O)N(CC(=O)Nc1sc(C)c(C)c1C(N)=O)C1CCCC1,?,i,i,15µM,i,i
CCc1nc2c(=O)n(CC(=O)N3CCC(Cc4ccccc4)CC3)nc(C)c2s1,nt,nt,nt,nt,i,nt
O=C(NC1CCCCCC1)c1cc2c(s1)-c1ccsc1CC2,nt,nt,nt,nt,i,nt
O=C(NCC(c1ccco1)N1CCc2ccccc21)c1ccccc1 (centres undefined),?,i,nt,?,?,nt
CCOC(=O)c1cc(-c2ccccc2)nc2c1c(C)nn2-c1ccccn1,?,?,11µM,?,i,4µM
CNC(=O)/C(C#N)=C/c1c(N(Cc2ccccc2)Cc2ccccc2)nc2c(C)cccn2c1=O,?,23.1µM,i,?,i,i
Cc1noc2ncnc(NCc3cccc(Cl)c3)c12,16µM,nt,nt,18µM,i,nt
CC1=C(SCc2ccccc2)C(=O)c2ccccc2C1=O,2.59µM,nt,nt,3.26µM,12.6µM,nt
CCCCNC(=O)c1ccc(Cl)c(Cl)c1,nt,nt,nt,nt,i,nt
CC(=O)c1cc2c(cc1NC(=O)CSc1nc3ccccc3[nH]1)OCO2,nt,?,i,nt,nt,?
CCOc1cccc(C2C=C(c3ccc4c(c3)OCO4)NC(c3ccccc3F)N2)c1O (centres undefined),11µM,nt,nt,16µM,nt,nt
COc1ccc(C)cc1NC(=O)c1cc(S(=O)(=O)N2CCC(C)CC2)ccc1F,16µM,nt,nt,21µM,i,nt
CCc1ccc(NC(=O)CSc2ccc(-c3sc(-c4ccccc4)nc3C)nn2)cc1,?,nt,nt,12µM,i,nt
Cc1nc(N2CCCCC2)n(CC(=O)Nc2cccc(Br)c2)c(=O)c1C,nt,nt,nt,nt,i,nt
CCN(CC)C(=O)c1cccc(-c2csc(C(O)(c3ccccc3)C(F)(F)F)n2)c1 (centres undefined),?,nt,nt,16.4µM,i,nt
CC(=O)NC(C)(c1ccccc1)c1nc(-c2ccncc2)cs1 (centres undefined),i,nt,nt,i,i,nt
Cc1cccc(-c2noc([C@@H]3C[C@@H](O)CN3Cc3ccccn3)n2)c1,nt,nt,nt,nt,i,nt
CCCCCCCCCCOC(C)=O,nt,nt,nt,nt,i,nt
SMILES,DT40 TDP1 CPT,ELG1 DNA repair,Gal4-VP16 FLuc,DT40 TDP1 no CPT,ALOX12 inh,RORgamma inh
O=C(Nc1cc(-c2cccc(Cl)c2)nn1-c1ccccc1)c1ccccc1F,16.4µM,nt,nt,?,i,nt
CC(=O)C1=C(C)NC(SCC(=O)Nc2nc3ccccc3s2)=C(C#N)C1c1ccc(Cl)cc1 (centres undefined),?,?,i,18.4µM,?,?
CC(C)C(=O)N1CCN(c2ccccc2NC(=O)COc2ccc(C3CCCCC3)cc2)CC1,?,21µM,i,?,nt,i
COc1cc(/C=C2\CCc3c2nc2ccccc2c3C(=O)O)cc(OC)c1OC,i,?,?,i,?,10µM
COc1ccc(NC(=O)C(=O)Nc2cccc3ccccc23)c(OC)c1,i,i,i,i,i,i
O=C(O)CCC(=O)N1Cc2ccccc2CC2(CCCCN2CC2CCCC2)C1 (centres undefined),nt,nt,nt,nt,i[6.33 µM],nt
C/C=C/C=C/C(=O)Nc1nccs1,i,?,5.62µM,i,i,10µM
S=C(NC1CC2CCC1C2)N1CCN(c2cccc(Cl)c2)CC1 (centres undefined),?,?,i,?,?,22µM
CN1CCCCC12Cc1ccccc1CN(C(=O)c1ccccc1)C2 (centres undefined),nt,nt,nt,nt,i[6.33 µM],nt
C=CCn1c(CCSCc2ccc(OC)c(C)c2)n[nH]c1=S,?,?,i,i,i,2.5µM
S=c1[nH]ncn1/N=C/c1cccc(Oc2ccccc2)c1,i,?,7.08µM,i,?,2.82µM
CCCn1c(C)cnc1C1CCN(S(=O)(=O)c2cc(OC)ccc2OC)C1 (centres undefined),nt,nt,nt,nt,i,nt
Clc1ccc(CN2CC[C@H]3C=CCc4cccc(c43)C2)cc1,?,i,nt,21µM,i,nt
CCOc1ncnc2c1[nH]c1ccccc12,?,?,i,?,i,?
Cc1ccc(-c2nc3ccc(Br)cn3c2Cc2cccc(F)c2)cc1,16.4µM,nt,nt,?,?,nt
